Assay results from PubChem BioAssay (EPA / NIEHS).
“And” between values parts separate entries of the source, which are not always exact repeats. Equal entries are not always repeated. More than one record can exist for a structure, and the calls need not agree. The source made the active and inactive calls. How the source made its calls: active means hit-call score of the fitted dose curve at least 0.9, where 1 is the maximum; inactive means score below 0.9.

Experiments:
[1] = ATG_CMV_CIS: Attagene CIS-FACTORIAL HepG2 Assay for human CMV (Internal Marker) (AID 2282928); settings: HepG2 CMV promoter reporter, transcription factor profiling; actives raise or lower the signal;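 further: endpoint acts as a background internal control marker rather than a target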
In short: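 HepG2 cells transiently transfected with multiple cis-regulated reporter units; 24 h compound exposure. Reporter mRNA quantified by RT-PCR, 6-FAM primer-extension labeling, HpaI digestion and capillary electrophoresis; bidirectional fitting against DMSO baseline.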

[2] = ATG_DR4_LXR_CIS: Attagene CIS-FACTORIAL HepG2 Assay for human Liver X Receptor (LXR), DR4 submotif (AID 2282929); settings: HepG2 Attagene DR4 cis-reporter, mRNA transcription; AC50: actives raise or lower the signal unless noted; outcome: actives raise or lower the signal unless noted
In short: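 Measures endogenous transcription factor activity via a DR4-driven reporter transcript in human HepG2 cells. Compounds incubated 24 h; mRNA quantified by RT-PCR and capillary electrophoresis, analysed as gain or loss of signal versus DMSO.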

[3] = biological target: Aryl hydrocarbon receptor (Homo sapiens) (UniProt P35869); assay: ATG_Ahr_CIS: Attagene CIS-FACTORIAL HepG2 Assay for human Aryl Hydrocarbon Receptor (Ahr) (AID 2282930); settings: HepG2 AhR cis-factorial reporter transcription; actives raise or lower the signal
Aryl hydrocarbon receptor (Homo sapiens), sequence (P35869 whole entry, looked up): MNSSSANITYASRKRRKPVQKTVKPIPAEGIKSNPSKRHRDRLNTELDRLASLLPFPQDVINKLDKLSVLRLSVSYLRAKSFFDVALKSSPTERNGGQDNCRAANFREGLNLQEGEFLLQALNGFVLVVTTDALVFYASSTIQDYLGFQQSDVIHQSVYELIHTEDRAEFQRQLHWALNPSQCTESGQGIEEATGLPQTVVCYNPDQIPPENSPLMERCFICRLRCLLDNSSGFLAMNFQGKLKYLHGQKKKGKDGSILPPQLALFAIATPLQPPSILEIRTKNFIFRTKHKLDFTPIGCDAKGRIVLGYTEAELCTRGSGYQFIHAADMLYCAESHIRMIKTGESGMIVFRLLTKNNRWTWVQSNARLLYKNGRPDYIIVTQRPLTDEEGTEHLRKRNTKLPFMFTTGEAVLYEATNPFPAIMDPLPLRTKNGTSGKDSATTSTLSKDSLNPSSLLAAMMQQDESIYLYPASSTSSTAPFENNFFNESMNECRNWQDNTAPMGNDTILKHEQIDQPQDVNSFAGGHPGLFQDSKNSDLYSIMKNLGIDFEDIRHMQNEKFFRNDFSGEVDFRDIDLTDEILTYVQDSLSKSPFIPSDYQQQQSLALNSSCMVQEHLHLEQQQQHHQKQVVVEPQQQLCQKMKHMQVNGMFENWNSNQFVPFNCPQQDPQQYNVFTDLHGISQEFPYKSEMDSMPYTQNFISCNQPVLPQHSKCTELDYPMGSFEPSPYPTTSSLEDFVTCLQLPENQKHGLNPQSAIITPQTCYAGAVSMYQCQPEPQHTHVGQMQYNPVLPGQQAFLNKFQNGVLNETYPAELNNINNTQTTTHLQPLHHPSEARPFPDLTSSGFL
In short: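 HepG2, transient MRTU (cis) transfection, 24 h exposure. RNA → cDNA → PCR → 6-FAM primer extension → HpaI 2 h 37 C → CE. Fit: bidirectional, DMSO baseline.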

[4] = ATG_AP_1_CIS: Attagene CIS-FACTORIAL HepG2 Assay for human Activator Protein 1 (AP-1) (AID 2282931); settings: HepG2 Attagene cis-factorial AP-1 reporter mRNA; actives raise or lower the signal
In short: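 Bidirectional concentration-response fitting against DMSO controls. Underlying signal: reporter mRNA from cis-promoter constructs in transiently transfected HepG2, measured after 24 h by RT-PCR and capillary electrophoresis.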

[5] = ATG_AP_2_CIS: Attagene CIS-FACTORIAL HepG2 Assay for human Activator Protein 2 (AP-2) (AID 2282932); settings: HepG2 AP-2 cis-reporter, Attagene transcription factor profiling; AC50: actives raise or lower the signal unless noted; outcome: actives raise or lower the signal unless noted
In short: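 Step one: transient transfection of HepG2 with reporter transcription units. Step two: 24 h chemical exposure. Step three: RNA extraction, RT-PCR, labelled fragment analysis by capillary electrophoresis; DMSO serves as baseline.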

[6] = ATG_BRE_CIS: Attagene CIS-FACTORIAL HepG2 Assay for human Bone Morphogenetic Protein (BMP) Response Element (BRE) (AID 2282933); settings: HepG2 BMP response element reporter, Attagene transcription factor profiling; actives raise or lower the signal
In short: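 Gain- or loss-of-signal was derived by bidirectional fitting against DMSO controls. The signal came from reporter mRNA, measured by RT-PCR and capillary electrophoresis, in HepG2 cells transiently carrying multiple reporter units and dosed for 24 h.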

[7] = biological target: Retinoic acid receptor alpha (Homo sapiens) (UniProt P10276); assay: ATG_DR5_RAR_CIS: Attagene CIS-FACTORIAL HepG2 Assay for human Retinoic Acid Receptor Alpha (RARE), DR5 submotif (AID 2282934); settings: HepG2 Attagene cis-factorial RARE DR5 reporter, mRNA; actives raise or lower the signal;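 on AC50: reporter responds to endogenous RAR alpha beta and gamma in HepG2 not RARA alone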
Retinoic acid receptor alpha (Homo sapiens), sequence (P10276 whole entry, looked up): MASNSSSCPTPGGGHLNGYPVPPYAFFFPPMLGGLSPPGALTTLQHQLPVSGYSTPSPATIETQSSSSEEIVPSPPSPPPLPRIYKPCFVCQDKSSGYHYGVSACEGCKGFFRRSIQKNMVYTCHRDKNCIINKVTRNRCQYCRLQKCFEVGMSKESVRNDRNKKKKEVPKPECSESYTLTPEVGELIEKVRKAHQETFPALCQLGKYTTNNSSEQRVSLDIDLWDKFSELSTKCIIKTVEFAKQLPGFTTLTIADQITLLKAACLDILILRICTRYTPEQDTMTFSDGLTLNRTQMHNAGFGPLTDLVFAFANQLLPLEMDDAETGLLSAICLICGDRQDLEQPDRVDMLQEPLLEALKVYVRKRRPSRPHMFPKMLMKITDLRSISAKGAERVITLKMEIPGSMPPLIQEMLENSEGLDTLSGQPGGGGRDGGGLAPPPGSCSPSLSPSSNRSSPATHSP
In short: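 HepG2, transient cis-reporter transfection, 24 h exposure. mRNA readout: RT-PCR, FAM label, HpaI cut, capillary electrophoresis. DMSO baseline, gain/loss fitting.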

[8] = biological target: Transcription factor E2F1 (Homo sapiens) (UniProt Q01094); assay: ATG_E2F_CIS: Attagene CIS-FACTORIAL HepG2 Assay for human E2F Transcription Factor 1 (AID 2282935); settings: HepG2 Attagene cis-reporter, E2F reporter RNA transcripts; actives raise or lower the signal
Transcription factor E2F1 (Homo sapiens), sequence (Q01094 whole entry, looked up): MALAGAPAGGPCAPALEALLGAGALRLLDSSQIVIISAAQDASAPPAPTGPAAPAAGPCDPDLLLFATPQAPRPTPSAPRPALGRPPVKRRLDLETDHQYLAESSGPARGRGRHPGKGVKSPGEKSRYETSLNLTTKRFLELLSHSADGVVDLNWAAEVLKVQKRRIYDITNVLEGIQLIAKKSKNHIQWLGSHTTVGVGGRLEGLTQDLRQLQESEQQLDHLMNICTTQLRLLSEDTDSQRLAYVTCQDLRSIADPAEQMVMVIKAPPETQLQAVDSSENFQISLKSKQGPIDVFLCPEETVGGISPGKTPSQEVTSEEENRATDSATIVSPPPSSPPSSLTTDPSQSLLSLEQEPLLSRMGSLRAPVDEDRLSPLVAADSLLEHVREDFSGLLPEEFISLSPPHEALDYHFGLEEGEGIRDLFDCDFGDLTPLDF
In short: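 Total RNA from 24 h-treated, reporter-transfected HepG2 cells undergoes DNase I treatment, oligo(dT) reverse transcription, PCR and 6-FAM primer extension before capillary electrophoresis.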

[9] = ATG_E_Box_CIS: Attagene CIS-FACTORIAL HepG2 Assay for human Enhancer Box (E-box) (AID 2282936); settings: HepG2 E-box cis-reporter transcription, actives raise or lower the signal
In short: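 DMSO served as negative control and baseline for bidirectional fitting. Human hepatoma HepG2 cells, transiently transfected with cis-reporter constructs, were dosed 24 h; reporter mRNA read by RT-PCR and capillary electrophoresis.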

[10] = ATG_M_61_CIS: Attagene CIS-FACTORIAL HepG2 Assay for M61 Transcription Factor (Internal Marker) (AID 2282937); settings: HepG2 Attagene CIS-FACTORIAL M61 internal marker reporter; actives raise or lower the signal
In short: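 Fluorescence from labelled cDNA fragments, separated by capillary electrophoresis, quantifies reporter induction. HepG2 cells bearing transiently transfected cis-promoter MRTUs were incubated with test chemical for 24 h; DMSO defined baseline for gain/loss fitting.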

| SMILES | outcome [1] | AC50 [2] | outcome [2] | outcome [3] | outcome [4] | outcome [5] | outcome [6] | outcome [7] | outcome [8] | outcome [9] | outcome [10] | AC50 [1] | AC50 [3] | AC50 [4] | AC50 [7] | AC50 [8] | AC50 [9] | AC50 [5] | AC50 [6] |
| --- | --- | --- | --- | --- | --- | --- | --- | --- | --- | --- | --- | --- | --- | --- | --- | --- | --- | --- | --- |
| Cc1ccccc1C(OCCN(C)C)c1ccccc1 (centres undefined) | inactive | 135 µM (active) | inactive | inactive | inactive | inactive | inactive | inactive | inactive | inactive | inactive | – | – | – | – | – | – | – | – |
| O=CC(F)(F)C(F)(F)C(F)(F)C(F)F | inactive | – | inactive | inactive | inactive | inactive | inactive | inactive | inactive | inactive | – | – | – | – | – | – | – | – | – |
| Cc1cc(Cc2cc(C)cc(C(C)(C)C)c2O)c(O)c(C(C)(C)C)c1 | – | 100 µM (active) | – | – | – | inactive | inactive | – | – | inactive | – | 7.15 µM (active) | 55.6 µM (active) | 24.9 µM (active) | 11.4 µM (active) | 170 µM (active) | – | – | – |
| C=CC(=O)OCC(CO)(COCC(COC(=O)C=C)(COC(=O)C=C)COC(=O)C=C)COC(=O)C=C | – | 4.59 µM (active) | – | inactive | inactive | inactive | inactive | – | – | – | – | 2.97 µM (active) | – | – | 11 µM (active) | 19.6 µM (active) | 2.52 µM (active) | – | – |
| CC(C)C=O | inactive | – | – | inactive | inactive | inactive | inactive | inactive | inactive | inactive | inactive | 87.6 µM (active) | – | 61.2 µM (active) | – | – | – | – | – |
| O=C(O)C(F)(F)OC(F)(F)C(F)(F)OC(F)(F)C(F)(F)OC(F)(F)C(F)(F)C(F)(F)C(F)(F)F | inactive | 16.6 µM (active) and 21.7 µM (active) | – | inactive | inactive | – | inactive | inactive | inactive | inactive | – | – | – | – | – | – | 89.1 µM (active) | 93.6 µM (active) and 28.1 µM (active) | – |
| Brc1ccc(Oc2ccc(Br)cc2Br)cc1 | inactive | – | inactive | inactive | inactive | inactive | inactive | inactive | inactive | inactive | – | – | – | – | – | – | – | – | – |
| NC(=NCCCCCCN=C(N)/N=C(\N)Nc1ccc(Cl)cc1)/N=C(\N)Nc1ccc(Cl)cc1 | inactive | – | inactive | inactive | inactive | inactive | inactive | – | inactive | inactive | inactive | 163 µM (active) and 166 µM (active) | 21.9 µM (active) | 49.5 µM (active) | – | 48.6 µM (active) | 26.8 µM (active) and 23.9 µM (active) | 16.9 µM (active) | 3.85 µM (active) and 3.17 µM (active) |
| CCCCCCCCC1CCC(=O)O1 (centres undefined) | inactive | – | inactive | inactive | inactive | inactive | inactive | inactive | inactive | inactive | – | – | – | – | – | – | – | – | – |
| O=C1C=CC(=O)N1c1cccc(N2C(=O)C=CC2=O)c1 | inactive | – | inactive | inactive | inactive | inactive | inactive | inactive | inactive | inactive | – | – | – | – | – | – | – | – | – |
| CCCCCc1ccc(O)cc1 | – | 33 µM (active) | – | – | inactive | inactive | inactive | inactive | inactive | inactive | – | 33.4 µM (active) | 15 µM (active) | – | – | – | – | – | – |
| CC(O)COc1ccccc1 (centres undefined) | inactive | – | inactive | inactive | – | inactive | inactive | inactive | inactive | inactive | inactive | – | 6.06 µM (active) | – | – | – | – | – | – |
| CCOC=C(C(=O)OCC)C(=O)OCC | inactive | – | inactive | inactive | inactive | inactive | inactive | inactive | inactive | inactive | – | – | – | – | – | – | – | – | – |
| O=CC(F)(F)C(F)(F)C(F)(F)F | inactive | – | inactive | inactive | inactive | inactive | inactive | inactive | inactive | inactive | – | – | – | – | – | – | – | – | – |
| CC(C)(C)c1ccc(O)c(O)c1 | inactive | – | – | inactive | – | inactive | inactive | inactive | inactive | inactive | – | 64.9 µM (active) [middle of 4 runs] | 20 µM (active) | – | – | – | – | – | 47.3 µM (active) |
| OCC(CO)(CBr)CBr | inactive | – | inactive | inactive | inactive | inactive | inactive | inactive | inactive | inactive | inactive | – | – | – | – | – | – | – | – |
| CCC(C)c1nccnc1OC (centres undefined) | inactive | – | inactive | inactive | inactive | inactive | inactive | inactive | inactive | inactive | inactive | – | – | – | – | – | – | – | – |
| Oc1cc2ccccc2cc1O | inactive | – | inactive | – | – | inactive | inactive | inactive | inactive | inactive | inactive | – | 21.1 µM (active) | 70.2 µM (active) | – | – | – | – | – |
| CCOCCOCC | inactive | – | inactive | inactive | inactive | inactive | inactive | inactive | inactive | inactive | inactive | – | – | – | – | – | – | – | – |
| C=CCOCC(CO)(CO)CO | inactive | – | inactive | inactive | inactive | inactive | inactive | inactive | inactive | inactive | inactive | – | – | – | – | – | – | – | – |
| FC(OC(F)(F)C(F)(F)C(F)(F)F)C(F)(F)F (centres undefined) | inactive | – | inactive | inactive | inactive | inactive | inactive | inactive | inactive | inactive | inactive | – | – | – | – | – | – | – | – |
| O=P(O)(O)CCC(F)(F)C(F)(F)C(F)(F)C(F)(F)C(F)(F)C(F)(F)F | inactive | – | inactive | inactive | inactive | inactive | inactive | inactive | inactive | inactive | inactive | – | – | – | – | – | – | – | – |
